Experimental findings from PubChem BioAssay are described below.

Where “and” joins values, the source holds several entries; their conditions need not be identical. Equal values may be shown once. Records with an inconclusive call do not appear. For some assays here: Measured potencies and affinities stand elsewhere. Calls of active or inactive are those of the source. Cut-off read from the data, not from the text of the source, unless noted: active = parasite load remaining mostly below about 12% (no sharp cut-off); inactive = mostly above about 10%.

Experiment [1] is described as follows: polyglutamine-triggered caspase-3 activation inhibitors, cell-based (AID 1583). To be noted: polyglutamine-induced caspase-3 activation, cell assay; stronger effect = higher value;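 tested at 10 µM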.
A short description of experiment [2]: suppressors of polyQ aggregation in yeast, 75Q-TubU reporter (AID 1593). To be noted: Yeast 75Q polyglutamine aggregation reporter.
Experiment [3] is described as follows: rescue of polyQ-huntingtin neuronal dysfunction in worms, whole organism, C. elegans mechanosensory neurons, N-terminal huntingtin (AID 1599). To be noted: touch response, stronger effect = higher value.
Experiment [4] in a line: inhibitors of mitochondrial cytochrome c release, biochemical, purified mitochondria (AID 1603).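 Note: mouse liver mitochondria challenged with calcium chloride; signal normalized to the plate average as 100%.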 To be noted: stronger effect = lower value.
Experiment [5] can be described thus: inhibitors of polyQ protein aggregation (AID 1604). To be noted: polyglutamine-induced protein aggregation inhibition assay; stronger effect = higher value; tested at 2.5 µM.
Experiment [6] is described as follows: enhancers of glutamate uptake in motor neurons, MN-1 cell line (AID 1612).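 Note: tested at 1 µM final; 0% = mean of DMSO vehicle wells on each plate; positive means more glutamate uptake than control and negative means less.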 To be noted: MN-1 motor neuron cells, stronger effect = higher value.
A short description of experiment [7]: suppressors of polyglutamine aggregation in yeast, 75Q-TubH (AID 1616). To be noted: S. cerevisiae 75Q-TubH polyglutamine aggregation suppression; stronger effect = higher value.
The nature of experiment [8]: liver-stage malaria parasite growth inhibition, primary screen, cell-based, HepG2, luciferase luminescence, HepG2 viability (AID 624349).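 Note: 100% = mean of DMSO negative control wells on the same plate.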 To be noted: P. berghei liver stage in HepG2, luciferase luminescence, concentration not given here; parasite load remaining: stronger effect = lower value; viability: measured here: HepG2 viability without parasites.
In experiment [9] the target is 6-phosphogluconate dehydrogenase, decarboxylating (Homo sapiens) (UniProt P52209). The experiment is described as follows: 6PGD enzyme inhibitors, primary screen, biochemical, human, recombinant enzyme, NADPH absorbance (AID 1159550;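 active = at least 20% inhibition of 6-phosphogluconate dehydrogenase activity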). To be noted: recombinant 6PGD, NADPH absorbance 341 nm; at 10 µM; stronger effect = higher value.
6-phosphogluconate dehydrogenase, decarboxylating (Homo sapiens), sequence (P52209 whole entry, looked up): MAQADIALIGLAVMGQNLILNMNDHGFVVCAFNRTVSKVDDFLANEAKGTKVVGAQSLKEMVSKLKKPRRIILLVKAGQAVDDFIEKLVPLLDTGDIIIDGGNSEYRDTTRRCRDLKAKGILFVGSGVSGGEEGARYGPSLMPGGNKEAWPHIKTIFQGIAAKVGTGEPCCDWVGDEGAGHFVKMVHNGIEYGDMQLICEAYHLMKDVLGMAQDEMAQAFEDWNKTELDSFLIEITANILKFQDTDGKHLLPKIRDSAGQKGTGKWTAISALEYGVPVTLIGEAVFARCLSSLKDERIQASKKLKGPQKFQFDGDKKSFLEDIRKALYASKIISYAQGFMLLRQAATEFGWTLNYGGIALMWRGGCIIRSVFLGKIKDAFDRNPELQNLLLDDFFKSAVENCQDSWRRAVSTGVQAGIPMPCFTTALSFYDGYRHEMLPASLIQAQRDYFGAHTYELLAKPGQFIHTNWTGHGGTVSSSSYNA
Experiment [10] in a line: differential killing of epithelial or mesenchymal cells, primary screen, imaging, PC-3E GFP, TEM4-18 mCherry, co-culture (AID 1345086;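 active = compounds killing one labelled cell type while sparing the other, by normalised counts and ratio limits, not self-fluorescent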;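 for all read-outs here: cells exposed to compound for 72 h before imaging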;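 for red/green cell ratio (normalised): normalised mesenchymal count divided by normalised epithelial count so high means epithelial killing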). To be noted: imaging cell counts, at 1 µM; for red/green cell ratio (normalised): actives lie on both sides, counts scaled to control wells, 1 = unselective.
Experiment [11] is described as follows: SU-DIPG-VI glioma cell viability, MIPE4.0 library, CellTiter-Glo luminescence, qHTS (AID 1347066; cut-off not given, nearly all actives have AC50 up to about 30 µM;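 note: cells exposed to compound for 48 hours before readout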). To be noted: CellTiter-Glo ATP luminescence.
The nature of experiment [12]: sensitizers of A549 cells to miR-34 induction, primary screen, imaging, A549 dox-inducible miR-34, nuclei and caspase counts (AID 1347080;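 active = compounds whose cell count with miR-34 switched on is under 0.7 times the count with it off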). To be noted: A549 miR-34 inducible, Hoechst nuclei count, 48 h.
The target in experiment [13] is NAD(+) hydrolase SARM1 (Homo sapiens) (UniProt Q6SZW1). The experiment can be described thus: SARM1 TIR NADase inhibitors, cell lysate, NAD-Glo luminescence (AID 1508614;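 active = compound whose remaining NAD level is above about 45 nM, limit read from the data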;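 note: higher remaining NAD means stronger inhibition of SARM1 NADase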). To be noted: SAM-TIR HEK293T lysate NADase, at 1 µM, stronger effect = higher value.
NAD(+) hydrolase SARM1 (Homo sapiens), sequence (Q6SZW1 whole entry, looked up, the tested form may be a part): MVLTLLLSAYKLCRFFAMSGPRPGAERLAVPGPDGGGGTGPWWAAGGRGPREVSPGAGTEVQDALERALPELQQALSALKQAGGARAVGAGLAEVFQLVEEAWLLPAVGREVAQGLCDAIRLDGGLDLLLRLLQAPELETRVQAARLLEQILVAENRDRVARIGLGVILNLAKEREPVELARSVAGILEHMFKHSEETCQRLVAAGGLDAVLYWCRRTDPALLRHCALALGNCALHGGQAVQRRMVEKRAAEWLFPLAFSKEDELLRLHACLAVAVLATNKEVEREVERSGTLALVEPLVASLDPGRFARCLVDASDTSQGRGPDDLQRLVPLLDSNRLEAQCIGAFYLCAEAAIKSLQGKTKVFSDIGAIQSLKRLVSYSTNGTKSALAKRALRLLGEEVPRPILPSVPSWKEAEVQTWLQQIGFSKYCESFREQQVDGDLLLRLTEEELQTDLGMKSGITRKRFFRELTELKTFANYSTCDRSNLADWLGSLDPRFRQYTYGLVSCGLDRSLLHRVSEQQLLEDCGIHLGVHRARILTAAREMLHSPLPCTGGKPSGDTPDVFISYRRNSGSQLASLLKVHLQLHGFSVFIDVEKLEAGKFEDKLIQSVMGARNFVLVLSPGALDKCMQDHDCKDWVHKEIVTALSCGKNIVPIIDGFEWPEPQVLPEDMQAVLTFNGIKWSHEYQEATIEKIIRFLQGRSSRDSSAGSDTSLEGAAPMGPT
Experiment [14] has as its target Mitogen-activated protein kinase 7 (Homo sapiens) (UniProt Q13164). The experiment can be described thus: ERK5 transactivation activators in reporter cells, primary screen, cell-based, HTS (AID 1508626;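 active = luciferase signal above three times the same-plate solvent-only control wells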;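 note: luciferase driven by Gal4-ERK5 fusion binding five Gal4 sites before minimal TATA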). To be noted: HeLa Gal4-ERK5 transactivation, 18 h, at 5 µM, stronger effect = higher value.
Experiment [15] can be described thus: hESC survival regulators, cell-based (AID 493140; call rule not given here;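 note: cells exposed to compounds for four days before counting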). To be noted: human embryonic stem cell survival screen; stronger effect = higher value.
A short description of experiment [16]: survival rescue of mitochondrial mutant cells in low glucose, primary screen, MELAS cybrids, Rieske KO mouse fibroblasts, CellTiter-Glo (AID 1508586;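 active = mean z-score across replicates of 1.96 or higher in either the MELAS or the Rieske mutant cell line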;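 note: z relative to plate mean and SD of compound and empty wells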).
Experiment [17] is described as follows: viability rescue of complex I mutant cybrids, primary screen, cell-based, galactose medium, ATP luminescence (AID 1645843;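 active = z-score of at least 1.8 in each of two replicates, scored against plate mean and spread of sample wells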;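 note: positive z means more ATP and so rescue of galactose-driven cybrid death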). To be noted: complex I mutant cybrid cells, 72 h, stronger effect = higher value.
Where [18] appears, read: measured here: epithelial PC-3E GFP cell survival.
The mark [19] stands for this setting: measured here: mesenchymal TEM4-18 mCherry cell survival.
Where [20] appears, read: stronger effect = lower value, cell number ratio, induced over uninduced.
The mark [21] stands for this setting: measured here: relative caspase fold change +Dox/-Dox.
The mark [22] stands for this setting: measured here: total cells with miR-34 induction, stronger effect = lower value.
[23] abbreviates: measured here: total cells without miR-34 induction.
[24] abbreviates: MELAS cybrid survival, CellTiter-Glo 48 h, stronger effect = higher value.
Where [25] appears, read: Rieske KO mouse fibroblast survival, CellTiter-Glo 72 h.

Mitogen-activated protein kinase 7 (Homo sapiens), sequence (Q13164 whole entry, looked up, the tested form may be a part): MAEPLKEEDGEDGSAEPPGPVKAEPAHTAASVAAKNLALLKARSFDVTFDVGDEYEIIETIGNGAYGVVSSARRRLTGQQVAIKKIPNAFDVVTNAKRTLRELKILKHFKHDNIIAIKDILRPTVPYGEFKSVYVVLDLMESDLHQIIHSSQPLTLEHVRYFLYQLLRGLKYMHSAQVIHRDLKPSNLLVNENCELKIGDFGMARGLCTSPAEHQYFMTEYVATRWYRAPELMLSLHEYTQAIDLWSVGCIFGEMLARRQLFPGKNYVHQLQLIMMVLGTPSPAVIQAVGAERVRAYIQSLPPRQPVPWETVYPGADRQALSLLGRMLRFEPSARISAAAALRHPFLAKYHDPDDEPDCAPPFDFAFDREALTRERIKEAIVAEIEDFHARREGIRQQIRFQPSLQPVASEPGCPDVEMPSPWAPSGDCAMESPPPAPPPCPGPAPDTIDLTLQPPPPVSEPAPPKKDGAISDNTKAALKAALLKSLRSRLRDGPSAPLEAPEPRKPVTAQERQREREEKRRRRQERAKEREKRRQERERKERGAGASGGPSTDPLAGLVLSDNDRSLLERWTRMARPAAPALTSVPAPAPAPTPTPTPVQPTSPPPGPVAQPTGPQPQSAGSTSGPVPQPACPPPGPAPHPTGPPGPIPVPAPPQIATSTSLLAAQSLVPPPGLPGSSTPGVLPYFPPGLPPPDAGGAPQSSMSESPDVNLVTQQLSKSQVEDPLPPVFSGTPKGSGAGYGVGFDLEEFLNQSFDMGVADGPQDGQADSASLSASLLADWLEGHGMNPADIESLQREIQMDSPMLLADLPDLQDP

For the compound `CC1=C(/C=C/C(C)=C/C=C/C(C)=C/C=C/C=C(C)/C=C/C=C(C)/C=C/C2=C(C)CCCC2(C)C)C(C)(C)CCC1`, the values for the inhibition in experiment [1] and in experiment [9] were -13.5% and 2.51% (inactive), respectively. For the same compound, in experiment [2], the score was found to be 1.3. For the same compound, the rescue above control in [3] is -6.44. For the same compound, the cytochrome c release ratio in experiment [4] amounted to 0.86. In experiment [5], this compound showed an inhibition of aggregation of 42.6%. Further, in experiment [6], the glutamate uptake change was -16.2%. The compound further came in with an aggregation suppression score in [7] of 0.881. Besides, the parasite load remaining in experiment [8] was 58% (inactive). In experiment [8], the viability came to 103%. Also, the red/green cell ratio (normalised) in [10] was 0.84 (inactive). The normalised cell number in [10] (setting [18]) was 1.16; in [10] (setting [19]), 0.98. Besides, the compound was classed as inactive in experiment [11]. Further, the fold change in [12] (setting [20]) was 0.908 (inactive); in experiment [12] (setting [21]), 1.03. For the same compound, the cell count was 11100 in [12] (setting [22]) and 12200 in [12] (setting [23]). In addition, in experiment [13], the remaining NAD is 10 nM (inactive). The luciferase signal in experiment [14] was 36 AU (inactive).

Turning to `O=C(/C=C/C=C/c1ccc2c(c1)OCO2)N1CCCCC1`, the inhibition in experiment [1] was -11.5%; in experiment [9] it was 0.86% (inactive). Moreover, in experiment [2], the score was determined as 0.85. The rescue above control in experiment [3] came out at 3.18. For the same compound, in experiment [4], the cytochrome c release ratio was 0.68. The compound also had an inhibition of aggregation in experiment [5] of 51%. Also, the glutamate uptake change in [6] was determined as 10.6%. This compound also displayed an aggregation suppression score in experiment [7] of 0.367. In addition, the survival in experiment [15] is 6.58 (inactive). The red/green cell ratio (normalised) in experiment [10] was 0.95 (inactive). The normalised cell number in [10] (setting [18]) amounted to 1.26; in [10] (setting [19]), 1.2. The outcome in [11] was inactive. For the same compound, the fold change in [12] (setting [20]) is 0.898 (inactive) and 0.941 (inactive); in [12] (setting [21]), 1.07 and 2.41. The cell count in experiment [12] (setting [22]) was 7720 and 10400; in [12] (setting [23]), 8590 and 11100. For the same compound, the remaining NAD in experiment [13] is 10 nM (inactive). In [14], the luciferase signal was 80 AU (inactive).

Consider `CCn1nc(C(=O)O)c(=O)c2cc3c(cc21)OCO3`, for which the inhibition in experiment [1] is 20.5%; in experiment [9], 6.67% (inactive). For the same compound, the score in experiment [2] came out at 0.7. The rescue above control in experiment [3] came out at 3.16. In experiment [4], the cytochrome c release ratio is 0.93. The inhibition of aggregation in experiment [5] came to 18.2%. Further, the glutamate uptake change in experiment [6] is -5.25%. Also, in [7], the aggregation suppression score was found to be 0.697. Also, the survival in [15] was 2.42 (inactive). Also, the parasite load remaining in [8] is 87.3% (inactive) and 66.8% (inactive). Besides, the viability in [8] was 99.6% and 76.9% and 91.7%. Further, the red/green cell ratio (normalised) in experiment [10] is 1.25 (inactive). The normalised cell number in experiment [10] (setting [18]) came to 1.11; in [10] (setting [19]), 1.38. The fold change in [12] (setting [20]) is 0.983 (inactive) and 0.931 (inactive) and 0.893 (inactive); in experiment [12] (setting [21]), 1.81 and 0.999 and 1.16. For the same compound, the cell count in experiment [12] (setting [22]) was 10100 and 8650 and 10900; in experiment [12] (setting [23]), 10300 and 9290 and 12200. Besides, the results for the z-score in experiment [16] (setting [24]), in experiment [16] (setting [25]) and in experiment [17] were -0.474 (inactive), -0.663 and 0.215 (inactive), respectively. Moreover, the remaining NAD in experiment [13] was 10 nM (inactive). The luciferase signal in experiment [14] is 32 AU (inactive).

As for `CCCc1nn(C)c2c(=O)[nH]c(-c3cc(S(=O)(=O)N4CCN(C)CC4)ccc3OCC)nc12`, the parasite load remaining in experiment [8] was 94.8% (inactive) and 65.8% (inactive) and 48% (inactive). Further, the viability in experiment [8] is 89.3% and 101% and 108%. In [9], the inhibition was 6.7% (inactive). Moreover, the red/green cell ratio (normalised) in experiment [10] is 0.98 (inactive). Moreover, the normalised cell number stood at 1.05 in [10] (setting [18]) and 1.03 in experiment [10] (setting [19]). The cell count in [12] (setting [22]) is 10500 and 7310 and 9670. For the same compound, the z-score is -0.38 (inactive) and -0.0288 (inactive) and 1.25 (inactive) in experiment [16] (setting [24]); -0.0156 and 0.388 and 1.37 in [16] (setting [25]); 0.235 (inactive) and 0.33 (inactive) in [17]. In addition, the remaining NAD in experiment [13] was 10 nM (inactive). The luciferase signal in experiment [14] is 60 AU (inactive).
